This is a sample that favours compounds with a hit; in the whole collection about 3.5% have one here.
FBW7 act: activators of human E3 ligase FBW7 | Q969H0 | 650,000 tested, 0.13% active | AlphaScreen FBW7–phospho-cyclin E peptide binding, activator screen | normalized activity (activation), % at 26.1 µM; in the data active = normalized activity above about 1.9%;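 note: purified mutant Fbw7 with reduced substrate affinity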
Target sequence (Q969H0 whole entry, looked up): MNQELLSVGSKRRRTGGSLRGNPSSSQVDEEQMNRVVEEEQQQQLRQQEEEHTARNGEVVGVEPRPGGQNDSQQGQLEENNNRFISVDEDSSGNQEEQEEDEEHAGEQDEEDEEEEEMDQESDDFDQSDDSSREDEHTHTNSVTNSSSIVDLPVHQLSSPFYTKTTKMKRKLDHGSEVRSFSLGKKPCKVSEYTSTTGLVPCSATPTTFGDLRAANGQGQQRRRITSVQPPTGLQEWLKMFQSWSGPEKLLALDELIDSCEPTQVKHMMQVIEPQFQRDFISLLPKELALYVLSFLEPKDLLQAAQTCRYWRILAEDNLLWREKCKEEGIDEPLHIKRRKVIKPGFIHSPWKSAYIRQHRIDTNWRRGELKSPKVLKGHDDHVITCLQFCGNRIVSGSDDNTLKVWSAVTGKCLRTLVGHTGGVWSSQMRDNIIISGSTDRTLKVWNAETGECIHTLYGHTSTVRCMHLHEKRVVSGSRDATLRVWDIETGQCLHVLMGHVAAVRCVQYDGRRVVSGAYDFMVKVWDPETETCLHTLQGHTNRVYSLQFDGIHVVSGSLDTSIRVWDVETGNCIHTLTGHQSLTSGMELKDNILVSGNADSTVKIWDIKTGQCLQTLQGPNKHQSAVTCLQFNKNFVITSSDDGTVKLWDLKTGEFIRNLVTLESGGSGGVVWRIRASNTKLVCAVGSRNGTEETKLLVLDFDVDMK
TEAD-YAP inh: TEAD-YAP interaction inhibition | HEK-TIYL cells, TEAD-Gal4/YAP UAS-luciferase luminescence | 640,000 tested, 1.4% active | inhibition, % at 9.12 µM | AID 1259422; in the data active = inhibition above about 32%;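 note: 0% = median of test compound wells and 100% = reference inhibitor wells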
MITF inh: blocks human microphthalmia-associated transcription factor; O75030; AlphaScreen MITF homodimerization, bead proximity signal; 650,000 tested, 0.91% active; inhibition, % at 2.6 µM; in the data active = inhibition above about 50%;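 note: 0% = vehicle wells with protein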
GPR151 ag: activates the human receptor GPR151 | Q8TDV0 | PathHunter beta-arrestin GPR151 cells, luminescence | activation, % at 11.2 µM | 650,000 tested, 1% active | AID 1508602; in the data active = activation above about 4.9%;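 note: 0% = median of compound wells and 100% = cells with positive control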
An asterisk follows results filed as active.

SMILES	FBW7 act	TEAD-YAP inh	MITF inh	GPR151 ag
COc1ccc2ccccc2c1/C=C1/C(=O)NC(=O)N(Cc2ccco2)C1=O	0	4	76*	-1
CN(C)c1ccc(/C=N\NC(=O)CN2CCN(Cc3ccccc3)CC2)cc1	0	5	-4	1
NC(=O)COc1ncnc2c(Cl)cc(Cl)cc12	0	3	-6	0
O=C(CCC(=O)Nc1ccccc1)NNC(=O)c1ccc(-c2ccccc2)cc1	0	5	2	1
COc1ccccc1NC(=O)CSc1nnc(-c2cccnc2)n1-c1ccccc1C	0	70*	12	0
O=C(O)c1ccc(N2C(=O)c3ccc(Oc4ccc([N+](=O)[O-])cc4)cc3C2=O)cc1[N+](=O)[O-]	2.5*	3	-10	0
CCOC(=O)c1c(-c2ccccc2)oc2ccc(NS(=O)(=O)c3ccc(OCC)cc3)cc12	0	57*	-22	0
COc1ccccc1OCC(=O)Nc1cccc(C(=O)O)c1	0	36*	-9	-7
O=C(Nc1cccc(I)c1)c1ccc(Cl)c([N+](=O)[O-])c1	0	33*	21	-3
CCOC(=O)C1CCCN(c2cc(Nc3cccc(OC)c3)c3c4c(onc24)-c2ccccc2C3=O)C1 (configuration not stated)	0	-2	64*	0
COc1ccc(CC(=O)Nc2cc3cc(-c4cnn(C)c4)ccc3cn2)cc1	0	72*	6	-1
COc1ccc(Oc2ccc(N3C(=O)c4cccc([N+](=O)[O-])c4C3=O)cc2)cc1	0	0	6	-1
CCOC(=O)c1ccccc1NC(=O)c1ccoc1C	0	7	11	1
COc1ccc(CNC(=O)N2CCC(c3nnc(C4CC4)s3)CC2)cc1	3.1*	4	5	0
O=C(CSc1nnc2ccc(-c3ccc(F)cc3)nn12)NCc1ccccc1	0	41*	9	-1
CC(=O)NC(c1ccc2c(c1)OCO2)c1cc([N+](=O)[O-])c2cccnc2c1O (configuration not stated)	-1	-3	68*	0
CCCCCn1c(=O)[nH]c2ccccc21	0	-6	-2	2
COc1ccc(C2CC(=O)C=C(Nc3ccc(Cl)cc3)C2)cc1 (configuration not stated)	0	-8	-4	-1
CCC(Sc1nc2cc3c(cc2c(=O)n1CCCC(=O)NCc1ccc(OC)cc1)OCO3)C(=O)N1CCOCC1 (configuration not stated)	0	-1	2	1
CC(=O)Nc1cccc(-c2cnc3c(NCC(C)C)nccn23)c1	0	65*	11	-2
c1ccc(-c2cc(N3CCN(c4ccccn4)CC3)nc(-c3ccccn3)n2)nc1	-1	71*	107*	1
COc1ccc(-c2nc(N)n(C(=O)c3ccccc3OC)n2)cc1	0	40*	9	1
c1cncc(CNc2nc(Nc3ccc(N4CCOCC4)cc3)nc3c2ncn3-c2ccsc2)c1	0	57*	2	2
COC(=O)c1c(NC(=O)c2ccc(S(=O)(=O)N3CCCC(C)C3)cc2)sc2c1CC(C)(C)NC2(C)C (configuration not stated)	0	-3	-14	-1
COc1ccc(C(=O)Nc2ccnn2C2CCN(Cc3ccon3)CC2)cc1	0	14	2	-1
SMILES	FBW7 act	TEAD-YAP inh	MITF inh	GPR151 ag
CCCCOc1ccc(C(=O)NNC(=O)c2ccc(-c3ccccc3)cc2)cc1	0	10	-4	1
COc1ccc(-c2cc(CC(=O)NCc3ccc(Cl)cc3)no2)cc1OC	0	47*	-1	2
O=C(CN1CCN(CC(=O)Nc2ccc(OCc3ccccc3)cc2)CC1)Nc1ccc(F)cc1	0	19	4	-1
O=C(COc1cc(Cl)c(Cl)cc1Cl)Nc1nccs1	0	59*	4	-1
O=C(Nc1ccc2nc(NC(=O)c3ccccc3Cl)sc2c1)c1ccccc1Cl	0	49*	12	0
Cc1ccccc1NC(=O)c1cccc2c1C(=O)c1ccccc1-2	0	53*	12	0
CC(=O)Nc1ccc(Nc2nc(Nc3nc4ccccc4n3C)nc3c2ncn3-c2ccccc2)cc1	0	32*	-1	1
CNC(=O)c1ccccc1Nc1cc(Nc2ccc(C(=O)N(C)C)cn2)ncc1C(F)(F)F	0	84*	-4	-1
Nc1nc(-c2cc3ccccc3oc2=O)cs1	0	-34	-6	-10
Cc1cc(Br)ccc1NC(=O)CSc1cc(=O)n(C)c2ccccc12	0	7	17	-1
COc1ccc(CCNC(=O)c2[nH]c(C)c(C(C)=O)c2C)cc1OC	0	-2	2	-1
COc1cc(Cl)c(C)cc1NC(=O)COC(=O)c1cc(O)[nH]c(=O)c1	-1	18	63*	-1
COc1cc2nc(CN(C)C(C)c3ccon3)nc(N)c2cc1OC (configuration not stated)	0	-3	-5	0
CC1(C)CC(=O)C(C(C2=C(O)CC(C)(C)CC2=O)c2ccccc2O)C(=O)C1 (configuration not stated)	0	-4	9	0
Cc1cc(NCCN(C(C)C)C(C)C)nc(Oc2ccccc2)n1	0	64*	-2	1
Cn1c(SCC(=O)O)nnc1-c1ccccc1O	0	44*	5	1
O=C1c2cccc([N+](=O)[O-])c2C(=O)N1c1ccc(Oc2cccc3ccccc23)cc1	0	74*	6	1
O=C(COc1ccccc1Br)Nc1nccs1	0	75*	13	-9
CC1=CC(C)(C)N2C(=O)C(=O)c3cc(O)cc1c32	0	54*	34	-1
CC(C)c1nnc2n1CCN(Cc1cccc(C(F)(F)F)c1)CC2	0	11	9	-1
O=C(Nc1cccc(-c2nc3ccc(NC(=O)c4cccnc4)cc3o2)c1)c1cccnc1	0	41*	5	2
COc1ccc2[nH]c(C(=O)O)cc2c1OC	0	-4	0	0
COc1cc(/C=C/C(=O)NCc2ccccn2)cc(OC)c1OC	0	-7	-5	-1
O=C(Nc1ccc(N2CCOCC2)cc1)c1ccco1	0	62*	9	-5
O=C(Nc1ccc(N2CCOCC2)cc1)c1ccnc(Nc2ccc(N3CCOCC3)cc2)c1	0	-4	9	0
CCOC(=O)c1c(NC(=O)CC)sc2c1CC(C)(C)OC2	0	-4	-2	-1
CC(C)(C)c1ccccc1OCC(=O)Nc1nccs1	0	5	-13	-1
COc1ccc(-c2cc(-c3ccccc3)c(C#N)c(S(=O)Cc3ccccc3)n2)cc1 (configuration not stated)	0	3	5	-1

Bioassay records as filed in PubChem BioAssay.
